Measurements taken from PubChem BioAssay.
Calls of active or inactive are those of the source.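 How the source made its calls, unless noted: active means compounds that lower survival of HCT116 colon cancer cells in the luminescence readout, no numeric limit stated; inactive means the rest.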

Assays:
[1] = stimulators of nuclear beta-catenin in C2C12, primary screen, imaging, WNT3A-conditioned medium, mouse C2C12, NPC library (AID 1117326; in the data active means nuclear beta-catenin stimulation mostly above about 4.2%, no sharp cut-off; inactive means mostly below about 10%; further: reference of the scale not given here); details: stronger effect = higher value
[2] = stimulators of insulin release from INS-1E, primary screen, cell-based, 5 mM glucose, NPC library (AID 1117329;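 active means compound raises insulin release from rat beta cells at 5 mM glucose, no numeric limit stated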; further: reference of the scale not given here); details: rat INS-1E insulin secretion, at 10 µM, stronger effect = higher value
[3] = growth inhibition of GSK3B-pretreated HCT116 cells – cell-based, CellTiter-Glo, 0.2 to 20 µM (AID 1117336;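 active means compounds lowering colon cancer cell viability after pretreatment blocking the GSK3B kinase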); details: HCT116 viability after GSK3B inhibitor, at 20 µM, stronger effect = higher value
[4] = inhibition of endothelial tube formation, primary screen, imaging, VEGF stimulated, CD31 staining, tube area, NPC library (AID 1117340;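 active means compound that reduces growth-factor-driven endothelial tube area in a mixed cell culture, no cutoff stated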); details: VEGF-stimulated ADSC/ECFC co-culture, at 10 µM, stronger effect = higher value
[5] = glucagon-like peptide 1 release enhancers, primary assay, NCI-H716 cell line, NPC library (AID 1117341;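 active means compound raises GLP1 secretion from the human gut endocrine cells, with no numeric limit stated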; further: reference of the scale not given here); details: NCI-H716 cells, at 10 µM, stronger effect = higher value
[6] = HCT116 colon cancer cell growth inhibition, primary screen, CellTiter-Glo luminescence, NPC library (AID 1117342); details: at 20 µM (top of the series)
[7] = CellTiter-Glo luminescent readout of SW480 viability loss, NPC library primary (AID 1117343;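 active means compounds that lower viability of the colon cancer cells in the luminescence readout, with no numeric limit stated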); details: CellTiter-Glo luminescence; at 20 µM (top of the series)
[8] = decreased DLD-1 cellular survival, CellTiter-Glo luminescent readout, NPC compound collection, primary HTS (AID 1117346;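 active means compounds that lower survival of DLD-1 colon cancer cells in the luminescence readout, no cutoff given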); details: DLD-1 viability, CellTiter-Glo luminescence; at 20 µM (top of the series)

Row | SMILES | nuclear beta-catenin stimulation ([1]; at 10 µM) | nuclear beta-catenin stimulation ([1]; stimulation, at 2 µM) [%] | insulin secretion stimulation [2] | viability decrease [3] | tube area decrease [4] | GLP1 secretion stimulation [5] | inhibition of viability [6] | viability decrease (inhibition) [7] | viability decrease (inhibition) [8]
1 | Cc1ccc(C(=O)C(=O)O)cc1C | 1% (inactive) | 1.8 | 2.9% (inactive) | -10.8% (inactive) | -6.7% (inactive) | -3.1% (inactive) | -6.7% (inactive) | 17.4% (inactive) | -5% (inactive)
2 | Cc1cccc(N(C)C(=S)Oc2ccc3c(c2)CCC3)c1 | 0% (inactive) | -1.8 | 3.9% (inactive) | 33.9% (inactive) | -13.8% (inactive) | -4.7% (inactive) | 55.5% (active) | 42.6% (inactive) | 55.5% (active)
3 | CC[C@@]1(c2ccccc2)NC(=O)N(C)C1=O | 0.1% (inactive) | 0.6 | -0.2% (inactive) | 2.35% (inactive) | 0.1% (inactive) | -0.6% (inactive) | -10.2% (inactive) | 11.6% (inactive) | -9.4% (inactive)
4 | Nc1ncnc2c1ncn2CCOCP(=O)(O)O | -0.6% (inactive) | 0.1 | -2% (inactive) | -1.45% (inactive) | 11.2% (inactive) | 4% (inactive) | -1.5% (inactive) | 27.9% (inactive) | 6.8% (inactive)
5 | COc1ccc([C@@H]2Sc3ccccc3NC(=O)[C@@H]2O)cc1 | 7.8% (inactive) | 0.6 | 2.8% (inactive) | 77.6% (active) | 57.7% (active) | 2.6% (inactive) | 96.6% (active) | 87.2% (active) | 67.4% (active)
6 | CCCCCC1Nc2cc(C(F)(F)F)c(S(N)(=O)=O)cc2S(=O)(=O)N1 (stereo not drawn) | 0.5% (inactive) | -0.2 | 2% (inactive) | 13.4% (inactive) | 9.2% (inactive) | -0.1% (inactive) | 43% (inactive) | 0.7% (inactive) | 31.7% (inactive)
7 | CC1(C)S[C@@H]2[C@H](NC(=O)C(C(=O)Oc3ccc4c(c3)CCC4)c3ccccc3)C(=O)N2[C@H]1C(=O)O (stereo partly drawn) | 1% (inactive) | 0.4 | 4.4% (inactive) | -7.7% (inactive) | -2.6% (inactive) | -0.3% (inactive) | 1.5% (inactive) | 86% (active) | -6.9% (inactive)
8 | CCC(=O)Oc1ccc2c(c1)CC[C@@H]1[C@H]2CC[C@]2(C)[C@@H](OC(=O)CC)CC[C@@H]12 | -0.2% (inactive) | 0.2 | 0.1% (inactive) | 33.4% (inactive) | 28% (inactive) | 2.4% (inactive) | 42.6% (inactive) | 49.6% (inactive) | 2.6% (inactive)
9 | CNC(=O)c1c(I)c(NC(=O)CCCCC(=O)Nc2c(I)c(C(=O)O)c(I)c(C(=O)NC)c2I)c(I)c(C(=O)O)c1I | -0.7% (inactive) | 2.2 | -0.3% (inactive) | -17.5% (inactive) | -0.8% (inactive) | -0.4% (inactive) | 9.4% (inactive) | -3.6% (inactive) | -2.4% (inactive)
10 | O=C(CO)[C@@H](O)[C@H](O)[C@@H](O)CO | -1.8% (inactive) | -0.9 | 3% (inactive) | -1.5% (inactive) | -29.2% (inactive) | -2.6% (inactive) | 8.2% (inactive) | 4.9% (inactive) | 3.2% (inactive)
11 | C=Cc1ccccc1 | -2.1% (inactive) | -0.8 | 3.5% (inactive) | -5% (inactive) | -9.4% (inactive) | -1.4% (inactive) | 6.9% (inactive) | 0.4% (inactive) | 1.7% (inactive)
12 | N[C@H](C(=O)O)[C@@H](O)c1ccc(O)c(O)c1 | 0.1% (inactive) | 0 | 11.2% (inactive) | 31.7% (inactive) | 1.4% (inactive) | -4.8% (inactive) | 6.7% (inactive) | 21.5% (inactive) | 2.8% (inactive)
13 | CC(C)(C)NCC(O)COc1ccc(NC(=O)NC2CCCCC2)cc1 (stereo not drawn) | 1.2% (inactive) | -0.1 | 1.65% (inactive) | -5.2% (inactive) | 9.5% (inactive) | 2% (inactive) | -0.2% (inactive) | -5.6% (inactive) | -1.8% (inactive)
14 | C[C@H](CCC(=O)O)[C@H]1CC[C@H]2[C@@H]3CC[C@@H]4C[C@H](O)CC[C@]4(C)[C@@H]3C[C@H](O)[C@]12C | -0.7% (inactive) | -1.1 | 1% (inactive) | 37.6% (inactive) | 0% (inactive) | -5% (inactive) | 57% (active) | 35.7% (inactive) | 9.8% (active)
15 | O=C(O)c1ccc(OCCCOc2ccc(C(=O)O)cc2)cc1 | 1.9% (inactive) | 0.7 | 3.2% (inactive) | -0.8% (inactive) | -2.8% (inactive) | -1.8% (inactive) | -0.8% (inactive) | 5.3% (inactive) | -6.3% (inactive)
16 | COC(=O)C1=C(C)NC(C)=C(C(=O)OCC(C)=O)C1c1ccccc1[N+](=O)[O-] (stereo not drawn) | 1.6% (inactive) | 1.2 | -0.3% (inactive) | 25.5% (inactive) | 7% (inactive) | -2.7% (inactive) | 39.1% (inactive) | 69.6% (active) | 28.3% (inactive)

Row | SMILES | nuclear beta-catenin stimulation ([1]; at 10 µM) | nuclear beta-catenin stimulation ([1]; stimulation, at 2 µM) [%] | insulin secretion stimulation [2] | viability decrease [3] | tube area decrease [4] | GLP1 secretion stimulation [5] | inhibition of viability [6] | viability decrease (inhibition) [7] | viability decrease (inhibition) [8]
17 | Cc1ccccc1C(=O)Nc1ccc(C(=O)N2CCCC(N(C)C)c3ccccc32)cc1 (stereo not drawn) | 58.3% (active) | 30 | 2.4% (inactive) | 18.9% (inactive) | 59.2% (active) | 2.1% (inactive) | 80.2% (active) | 80.2% (active) | 59% (active)
18 | Cc1cccc(OCC(O)CNC(C)(C)C)c1C (stereo not drawn) | -0.4% (inactive) | 0.2 | 1% (inactive) | -0.4% (inactive) | 18.2% (inactive) | -1% (inactive) | 23.8% (inactive) | 24.5% (inactive) | 8.8% (inactive)
19 | COc1cc(O)cc(O)c1 | 1.6% (inactive) | -0.2 | 4.5% (inactive) | -4.6% (inactive) | 10.6% (inactive) | -9.8% (inactive) | 7.93% (inactive) | 4% (inactive) | -9.1% (inactive)
20 | Cc1ccccc1N=Nc1ccc(N=Nc2c(O)ccc3ccccc23)c(C)c1 | 4.6% (inactive) | 5.4 | 1.7% (inactive) | 2.6% (inactive) | 38.9% (inactive) | -8.5% (inactive) | 6.3% (inactive) | 17.9% (inactive) | 15.4% (inactive)
21 | Cc1ccc(-c2ccccc2C#N)cc1 | 1.4% (inactive) | 6.2 | 0.25% (inactive) | 3.2% (inactive) | -5.1% (inactive) | 2.4% (inactive) | -1.3% (inactive) | -24.5% (inactive) | -11% (inactive)
22 | C/C(=C(/OCCOc1ccc(Cl)cc1)c1ccc(Cl)cc1Cl)n1ccnc1 | 3.9% (inactive) | 1.3 | -0.7% (inactive) | 102% (active) | 109% (active) | 4.1% (inactive) | 102% (active) | 143% (active) | 105% (active)
23 | CCN1/C(=C/C=C/c2sc3ccccc3[n+]2CC)Sc2ccccc21 | 1.2% (inactive) | 7.5 | -0.5% (inactive) | 99.1% (active) | -349% (inactive) | -2.9% (inactive) | 98.8% (active) | 103% (active) | 102% (active)
24 | CCCCCCCC[N+](C)(C)CCCCCCCC | -3.8% (inactive) | 34.4 | -3% (inactive) | 99.5% (active) | 108% (active) | -2.7% (inactive) | 99.6% (active) | 102% (active) | 101% (active)
25 | OC[C@]1(O)OC[C@@H](O)[C@H](O)[C@@H]1O | 3.7% (inactive) | 0.4 | -1.9% (inactive) | -2.95% (inactive) | 7.1% (inactive) | -6% (inactive) | -4.9% (inactive) | 92.3% (active) | 9.6% (inactive)
26 | CC(=O)Nc1ccc(OCCOCCOc2ccc(NC(C)=O)cc2)cc1 | 0.3% (inactive) | 0.3 | -2.6% (inactive) | 0.7% (inactive) | -0.3% (inactive) | -1.2% (inactive) | -3.5% (inactive) | 11.3% (inactive) | -8.2% (inactive)
27 | CC(C)CCOC(=O)c1ccc(N(C)C)cc1 | 0% (inactive) | 0.7 | 0.4% (inactive) | -16.7% (inactive) | -11.5% (inactive) | 1.7% (inactive) | 19.9% (inactive) | -6.9% (inactive) | 10.3% (inactive)
28 | CC1CC(=O)NN=C1c1ccc(NCC(C)(C)NCC(O)COc2cc(Cl)ccc2C#N)cc1 (stereo not drawn) | -1.8% (inactive) | 1.1 | 31.3% (active) | -8% (inactive) | 11.2% (inactive) | 1% (inactive) | 23.2% (inactive) | 5.4% (inactive) | 15.4% (inactive)
29 | CCOc1ncc(F)c(=O)[nH]1 | -1% (inactive) | -1.1 | 2.9% (inactive) | 0.7% (inactive) | 0.1% (inactive) | 2.1% (inactive) | 2.4% (inactive) | 3% (inactive) | -4.2% (inactive)
30 | CCOC(=O)N1CCC(Nc2ccc(Cl)cc2N)CC1 | 5.3% (inactive) | 4.4 | 0.6% (inactive) | 0.9% (inactive) | 41.4% (active) | -4.9% (inactive) | 32.5% (inactive) | 27.8% (inactive) | -12.2% (inactive)
31 | COc1cccc2c1C(=O)c1c(O)c3c(c(O)c1C2=O)C[C@@](O)(C(=O)CO)C[C@@H]3O[C@H]1C[C@H](N)[C@H](O[C@@H]2CCCCO2)[C@H](C)O1 | 26.6% (active) | 79.4 | 0.2% (inactive) | 78.8% (active) | -67.7% (active) | -0.8% (inactive) | 66.5% (active) | 81% (active) | 76% (active)
32 | Nc1nc(-c2ccccc2)c(Br)c(=O)[nH]1 | 3.6% (inactive) | 2.1 | -0.7% (inactive) | -50.3% (inactive) | 17% (inactive) | 3.9% (inactive) | -10.9% (inactive) | 11.9% (inactive) | 0.7% (inactive)
